# Vaccinia Venus: qHTS for Stage-Specific Inhibitors of Vaccinia Orthopoxvirus: Venus Reporter Primary qHTS | 330,000 compounds, 0.46% hits | Potency, µM (top dose mostly 36.5 µM), for the others: at the highest dose activity change, negative = inhibition, usual class: inhibitors | AID 720580, 2013 | Vaccinia virus Venus reporter expression, fluorescence; calls by dose curve; tested in A549 cells; also: potency is read from the fitted curve at half-maximal effect; nearly all actives have a fitted effect of over 30% in size
# HCMV inh: qHTS Assay for inhibitors of the human cytomegalovirus (HCMV) | HFF cells, HCMV-luciferase reporter, 72 h; hits give low values | activity change, negative = inhibition, % at 57.5 µM | 410,000 compounds, 4.5% hits; in the data active = activity change below about -60%; inconclusive = no clear call, values can overlap the other calls; inactive = above about -39%
#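 Two compound doses tested in HFFs infected with HCMV-luciferase, MOI 1 PFU/cell, 72 h at 37C. Lysate luminescence read with OneGlo; data normalized against buffer-only and 10uM Salinomycin inhibitor controls.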
# VACV mCherry inh: qHTS for Stage-Specific Inhibitors of Vaccinia Orthopoxvirus: mCherry Reporter Primary qHTS; Vaccinia virus mCherry reporter infection, fluorescence; Potency, µM (titrated, usually from 36.5 µM), without a hit: top-dose activity change, negative = inhibition, usual class: inhibitors; 310,000 compounds, 0.63% hits; AID 720579, 2013; calls by dose curve; tested in A549 cells; also: potency is read from the fitted curve at half-maximal effect; nearly all actives have a fitted effect of over 35% in size
# FMDV antiviral: High Throughput Screening for Foot and Mouth Disease Virus Antivirals | FMDV antiviral cell-based qHTS | Potency, µM (top dose mostly 57.9 µM), without a hit: at the top dose activity change, negative = inhibition, hits mostly inhibitors | 410,000 compounds, 1.2% hits; calls by dose curve; tested in HEK293T cells; also: read-out not given here; potency is read from the fitted curve at half-maximal effect; nearly all actives have a fitted effect of over 45% in size
# HCV inhibitor: qHTS Assay for Inhibitors of Hepatitis C Virus (HCV). Potency, µM (titrated, usually from 41.8 µM), for inactives: at the top dose activity change, negative = inhibition, actives largely listed as inhibitors. AID 651820, 2012. 340,000 compounds, 3.4% hits. Huh7.5.1 HCVcc-Cre infection, luciferase reporter, 44 h; active = well fitted inhibition curve with a large enough effect; inconclusive = small, poorly fitted or top-dose-only effect, or another doubt; inactive = no such curve, though single readings can be large or run the other way; also: potency is read from the fitted curve at half-maximal effect
#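 1,000 cells/well; 4 h culture; + compound; + HCVcc-Cre (~0.5 moi); 44 h; luciferase substrate, RT 15 min; read 15 sec.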
# The depositor's hits bear a star; i = inactive; u = inconclusive; x = not tested or not shown; ! = not confirmed by another sample; [ ] = dose if it differs, or a comment. Most compounds without a hit are left out; they make up all but 7.3% or so of the library. % is scaled to controls: 0 for no effect and ±100 for the full control effect.
SMILES,Vaccinia Venus,HCMV inh,VACV mCherry inh,FMDV antiviral,HCV inhibitor
CCN(c1ccccc1)S(=O)(=O)c1ccc(NCC2COc3ccccc3O2)nc1 (stereo unspecified),x,8,x,u,11µM*
CCOc1ccccc1C(=O)Nc1ccccc1O,x,11,x,-8%,11µM*
CSc1cccc(NC(=O)CSc2ncccc2C(=O)Oc2cccc([N+](=O)[O-])c2)c1,-18%,13,-1%,0%,2%
COc1cccc(CNC(=O)C2CCN(c3ncnc4c3nc3n4CCCCC3)CC2)c1,-12%,u,-13%,-10%,25%
O=C1/C(=C/c2ccccc2F)SC(=S)N1CC(=O)N1CCCCC1c1cccnc1 (stereo unspecified),x,-76*,x,0%,u
Cc1ccc(C)c(NC(=S)N/N=C2/CCCCc3ccccc32)c1,-24%,-71*,-1%,0%,u
Cc1nn(-c2ccccc2)c(-n2cccc2)c1C(=O)N1CCN(c2ccccc2)CC1,4%,3,-14%,-30%,x
Cc1cc(NC(=O)c2cc3cccc([N+](=O)[O-])c3[nH]2)ccc1F,x,u,x,6%,11µM*
CCOC(=O)c1ccc(Nc2nc3ccccc3nc2NS(=O)(=O)c2ccc(Cl)cc2)cc1,u,-2,10µM*,u,x
CCC(=O)C1=C(c2ccccc2)N(C(=O)CC)n2c(nnc2C2CCCCC2)S1,-14%,22,-9%,-7%,x
CSc1ncc(Cl)c(C(=O)Nc2nc3ccc(F)cc3s2)n1,-2%,27,0%,-7%,x
CC(=O)c1cc(-c2ccccc2)n(CCC(=O)Nc2ccc(C(C)C)cc2)c1C,-15%,0,i,u,x
COc1ccccc1C(OC(=O)c1ccco1)C(=O)NC(C)(C)C (stereo unspecified),x,-82*,x,-3%,6%
Cc1cccc(NC(=O)CCN2CCN(c3ccccc3F)CC2)c1,4%,23,-12%,-16%,x
CN1CC(C(=O)c2ccc([N+](=O)[O-])cc2)C(c2ccc(Cl)cc2)C1 (stereo unspecified),-12%,-64*,u,-18%,-14%
Cc1cc(S(=O)(=O)c2ccc(Cl)cc2)nc(S(=O)(=O)c2ccc(Cl)cc2)c1C#N,11µM*,-98*,11µM*,28µM*,x
O=C1/C(=C/c2cccc(Cl)c2)SC(=S)N1CCC(=O)N1CCCCC1CCO (stereo unspecified),x,-82*,x,-17%,-18%
O=C(c1ccccc1F)N1C[C@@H]2[C@H](c3ccccc31)[C@H](CO)N2C(=O)c1ccccc1,x,-5,x,x,x
CC[C@]12c3[nH]c4ccccc4c3CCN1C(=O)C(CC(=O)NCc1ccco1)C[C@@H]2C(=O)N1CCN(C(=O)c2ccco2)CC1 (stereo partly specified),0%,20,i,-15%,5%
COc1ccc(N/C=C2\CCc3ccccc3C2=O)cc1,x,-18,x,25µM*,-25%
Cc1c(Cl)cccc1-n1c(SCC(=O)NCc2cccs2)nnc1-c1ccncc1,u,16,x,-6%,0%
O=C(C[n+]1cccc(C(=O)Nc2ccccc2)c1)c1ccc([N+](=O)[O-])cc1,-3%,18,-26%,3%,11µM*
CCc1cccc(NC(=O)CCS(=O)(=O)c2cc3c4c(c2)CCN4C(=O)CC3)c1,-5%,7,-12%,18%,x
CCN(CC)c1cc2c(cc1F)c(=O)c(S(=O)(=O)c1ccc(OC)cc1)cn2Cc1ccccc1,-21%,-10,-17%,-19%,x
CCCC(=O)Nc1ccc(-c2nc3cc(C)ccc3o2)cc1,-7%,140,-5%,29%,11µM*
SMILES,Vaccinia Venus,HCMV inh,VACV mCherry inh,FMDV antiviral,HCV inhibitor
O=C(C1=C[C@H](c2ccc3c(c2)OCO3)C[C@H](OCCCCO)O1)N1CCN(Cc2ccc3c(c2)OCO3)CC1,-19%,22,u,0%,-26%
C#CCn1c(C2CC(=O)N(c3ccc(OC)cc3)C2)nc2ccccc21 (stereo unspecified),-16%,-13,-9%,3%,x
Clc1ccc2c(NCc3ccccn3)ncnc2c1,-7%,86,x,-29%,-14%
Cc1ncc2c(c1CNC(=O)c1ccc3c(c1)OCO3)CCN(C(=O)c1cc3ccccc3n1C)C2,4%,x,-7%,-1%,x
CC1CC(C)CN(S(=O)(=O)c2ccc3c(c2)oc(=O)n3CC(=O)N(C)Cc2ccccc2)C1 (stereo unspecified),u,-79*,u,-27%,-28%
Cc1cc(/C=N/n2cnnc2)c(C)n1-c1ccc(Cl)cc1,-8%,-17,i,0%,10%
COc1ccc(NC(=O)COc2cccc3c2OC(C)(C)C3)cc1OC,x,u,x,22µM*,6.3µM*
COc1ccc(-n2nnnc2S(=O)(=O)CC(=O)N2CCCCC2)cc1,u,x,13µM*,20µM*,u
COc1ccc([C@H]2CC(=O)C=C(c3cc(Cl)ccc3OC)C2)cc1,u,-5,-20%,2%,u
Cc1nn(C)cc1CN1CCCC(C(=O)c2ccc(-c3ccccc3)cc2)C1 (stereo unspecified),-22%,-66*,-3%,u,4.5µM*
CCC(C)(C)C1CCc2c(sc(NC(=O)c3ccoc3C)c2C(N)=O)C1 (stereo unspecified),-11%,-37,-4%,-14%,10%
CCCOc1ccc(/C=C2/C(=O)ON=C2C)cc1OCC,-4%,21,-9%,u,19%
O=c1c2ccccc2[se]n1-c1ccccc1,-9%,-67*,-3%,11%,-4%[8.37 µM]
O=C(CCCN1C(=O)/C(=C/c2ccccc2Cl)SC1=S)Nc1ccccn1,2%,-97*,0%,u,u
COc1cc(N2CCCC2)c(OC)cc1C=O,x,u,x,-23%,11µM*
Cc1ccccc1NC(=O)c1ccc(Nc2c([N+](=O)[O-])cc([N+](=O)[O-])c3ccccc23)cc1,-25%,-92*,u,u,14µM*
CN(C)N1C(N)=C(C#N)C(c2ccsc2)C2=C1CC(C)(C)CC2=O (stereo unspecified),-15%,-29,i,-24%,41%
C1=C(CCNc2ncnc3nc[nH]c23)CCCC1,-28%,1,-26%,0%,10µM*
Cc1c(-c2nsc(NC(=O)c3cccs3)n2)nnn1-c1ccc(Br)cc1,u,-92*,-32%,35%,x
COc1ccccc1CC(Cc1nc2ccccc2[nH]1)c1nc2ccccc2[nH]1 (stereo unspecified),-6%,-19,-8%,-16%,u
Cc1cnc(CNc2nc(-c3ccccc3C(F)(F)F)nc3ccccc23)cn1,x,x,x,-11%,x
CCC(CO)Oc1cc(NCc2cccc(C(F)(F)F)c2)c2ncn(C(C)C)c2c1 (stereo unspecified),-12%,5,-23%,-18%,u
O=C(NCc1ccncc1)c1ccc(N2CCCC2)c([N+](=O)[O-])c1,-7%,-62*,-15%,-24%,-27%
